In the supplement of paper PMC3414501:
Structures can show the parent of a compound that is named as a salt. A number with no mark means an inactive call.

How the values were obtained:
[1] = tested on: S. cerevisiae SK1 pCDA2-eGFP (USY613), sporulating; test: CDA2-GFP sporulation assay sensitivity score (z-score vs DMSO controls); higher = stronger inhibition of sporulation, active = hit call of the paper;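 note: active if sensitivity score above 5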
[2] = tested on: S. cerevisiae NKY1551 his4x/his4B, sporulating; test: HIS4 meiotic recombination assay sensitivity score (z-score vs DMSO controls); higher = stronger inhibition of sporulation/recombination, active = hit call of the paper;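 note: active if sensitivity score above 5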
[3] = tested on: S. cerevisiae AD1-9 (efflux-pump deficient), vegetative growth in YPD; test: growth sensitivity score (doubling time z-score vs DMSO controls); higher = slower growth, strongly negative scores also mark growth inhibition (complete suppression), active = hit call of the paper
Outline: (§1)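 Yeast (Saccharomyces cerevisiae BY4741 and AD1-9) was grown in rich medium in microtiter plates from a starting OD600 of 0.065, with optical density read every 15 min over 24 hours. The growth sensitivity score was the difference between compound and solvent-only means, divided by the solvent-only standard deviation. Every experiment had eight solvent-only wells.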

[4] = tested on: S. cerevisiae BY4741 (wild-type), vegetative growth in YPD; test: as above
Outline: as §1

Compound	CDA2-GFP sporulation assay sensitivity score [1]	HIS4 meiotic recombination assay sensitivity score [2]	growth sensitivity score [3]	growth sensitivity score [4]
CNCCCCOc1ccccc1Cc1ccccc1 [Bifemelane] (stock concentration (mM, diluted 1:100): 10)	1.21	9.23 (active)	127 (active)	3.54 (active)
CC(C)Oc1ccc2c(=O)c(-c3ccccc3)coc2c1 [Ipriflavone] (stock concentration (mM, diluted 1:100): 10)	-1.58	-1.16	3.44 (active)	-0.15
Clc1ccccc1C(c1ccccc1)(c1ccccc1)n1ccnc1 [Clotrimazole] (stock concentration (mM, diluted 1:100): 10)	3.7	-0.98	2.49 (active)	62.8 (active)
CCCCCCNC(=O)n1cc(F)c(=O)[nH]c1=O [Carmofur] (stock concentration (mM, diluted 1:100): 10.3)	0.49	-2.78	22.8 (active)	37.2 (active)
CCc1ccc(CCOc2ccc(CC3SC(=O)NC3=O)cc2)nc1 (centres undefined) [Pioglitazone hydrochloride] (stock concentration (mM, diluted 1:100): 9.1)	2.87	0.36	-1.03	-0.08
CCOC(=O)c1ccc(OC(=O)CCCCCNC(=N)N)cc1 [Gabexate mesylate] (stock concentration (mM, diluted 1:100): 7.7)	2.43	2.41	10.8 (active)	1.03
